Source: PubChem BioAssay (NCI)
Compounds without any hit were thinned out: in the full panel of roughly 79,000, 15% have a hit. The source made the active and inactive calls. Rule as the data show it: active = growth inhibition above about 70%; inactive = the rest.

What was measured:
[1] = NCI Yeast Anticancer Drug Screen. Data for the rad52 strain (AID 147);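 also: 0% = growth of vehicle-treated control cultures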; conditions: S. cerevisiae rad52 mutant growth inhibition, active compounds read high
In short: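 Yeast strain carrying a DNA damage repair alteration was exposed to test compounds. Growth inhibition was measured relative to vehicle-treated controls.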

[2] = NCI Yeast Anticancer Drug Screen. Data for the wt1 strain (AID 149);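 also: 0% = growth of vehicle-treated wt1 cultures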; conditions: S. cerevisiae wt1 strain (SPY 50644) growth inhibition, active compounds read high
In short: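 wt1 yeast, compound-treated; % growth inhibition vs vehicle control.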

[3] = NCI Yeast Anticancer Drug Screen. Data for the rad50EPP+ strain (AID 151);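 also: 0% = growth of vehicle-treated control cultures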; conditions: S. cerevisiae rad50 mutant strain, active compounds read high
In short: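 Yeast strain carrying rad50 alteration (rad50EPP+) exposed to compounds; growth inhibition measured relative to vehicle-treated controls.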

[4] = NCI Yeast Anticancer Drug Screen. Data for the rad50 strain (AID 155);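 also: 0% = growth of vehicle-only cultures of the same strain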; conditions: S. cerevisiae rad50 strain growth inhibition, active compounds read high
In short: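 Genetically altered yeast (DNA repair pathway); compound treatment; growth inhibition vs vehicle ctrl.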

[5] = NCI Yeast Anticancer Drug Screen. Data for the mec2-1 strain (AID 157); conditions: S. cerevisiae mec2-1 strain, active compounds read high
In short: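 mec2-1 yeast strain, carrying an alteration in DNA damage repair or cell cycle control, was exposed to compounds; growth inhibition was measured relative to vehicle-treated controls.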

[6] = NCI Yeast Anticancer Drug Screen. Data for the rad14 strain (AID 159);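 also: 0% = growth of vehicle-treated control cultures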; conditions: S. cerevisiae rad14 strain growth inhibition, active compounds read high
In short: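 Test compounds were applied to a repair-deficient yeast strain. Its growth was then compared with that of cultures given vehicle alone, and inhibition was expressed relative to those controls.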

[7] = NCI Yeast Anticancer Drug Screen. Data for the sgs1 mgt1 strain (AID 161);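 also: 0% = growth of cultures given vehicle only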; conditions: S. cerevisiae sgs1 mgt1 strain, active compounds read high
In short: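 Yeast cells carrying a defined DNA-repair defect were exposed to test compounds. Growth inhibition was measured relative to vehicle-treated controls.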

[8] = NCI Yeast Anticancer Drug Screen. Data for the CLN2oe strain (AID 163);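 also: 0% = growth of vehicle-only control cultures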; conditions: S. cerevisiae CLN2oe strain, active compounds read high
In short: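 Yeast cells carrying a defined cell-cycle control alteration were exposed to test compounds. Growth inhibition was scored against vehicle-treated control cultures.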

[9] = NCI Yeast Anticancer Drug Screen. Data for the cln2 rad14 strain (AID 165);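 also: 0% = growth equal to vehicle treated cultures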; conditions: S. cerevisiae cln2 rad14 strain, active compounds read high
In short: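 Yeast carrying cln2 and rad14 alterations (cell cycle control and DNA damage repair) were exposed to compounds. Growth inhibition was measured against vehicle-treated controls.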

[10] = NCI Yeast Anticancer Drug Screen. Data for the bub3 strain (AID 167); conditions: S. cerevisiae bub3 mutant strain, active compounds read high
In short: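 Yeast carrying a defined mutation is treated with each compound, and growth is compared with that of vehicle-exposed cells to give inhibition.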

[11] = NCI Yeast Anticancer Drug Screen. Data for the wt2 strain (AID 169);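 also: 0% = growth of vehicle-treated yeast cultures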; conditions: S. cerevisiae wt2 strain growth inhibition, active compounds read high
In short: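 Yeast cells were exposed to test compounds, and growth inhibition was measured relative to vehicle-treated controls.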

[12] = NCI Yeast Anticancer Drug Screen. Data for the mlh1 strain (AID 171);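 also: 0% = growth of vehicle-treated control cultures of the same strain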; conditions: S. cerevisiae mlh1 strain growth inhibition, active compounds read high
In short: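 Yeast carrying a defined genetic alteration in DNA damage repair or cell cycle control were exposed to test compounds. Growth inhibition was measured relative to vehicle-treated controls.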

[13] = NCI Yeast Anticancer Drug Screen. Data for the sgs1 strain (AID 173);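 also: 0% = growth of vehicle-only control cultures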; conditions: S. cerevisiae sgs1 mutant, active compounds read high
In short: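 Yeast mutant strains carrying defined defects in DNA damage repair or cell cycle control were exposed to test compounds. Growth inhibition was scored against vehicle-treated controls.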

[14] = NCI Yeast Anticancer Drug Screen. Data for the mlh1 rad18 strain (AID 175); conditions: S. cerevisiae mlh1 rad18 strain growth inhibition, active compounds read high
In short: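 Growth inhibition of the yeast strain was measured after compound exposure and expressed relative to vehicle-treated controls. The strain carries defined defects in DNA damage repair.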

[15] = NCI Yeast Anticancer Drug Screen. Data for the rad18 strain (AID 177); conditions: S. cerevisiae rad18 mutant growth inhibition, active compounds read high
In short: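 Yeast carrying a defined DNA damage repair alteration were exposed to compounds. Growth inhibition was expressed relative to vehicle-treated controls.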

[16] = at 5.0 µM (retest, dose inferred, filed as 0.5)
[17] = at 50.0 µM (retest, dose inferred, filed as 5.0)

Measured: growth inhibition

Cc1cc(OCc2ccccc2)ccc1[N+](=O)[O-]
inactive: [1]; at 1.2 µM 20% | [1]; at 3.7 µM 22% | [1]; at 11.0 µM 21% | [1]; at 33.0 µM 44% | [1]; at 100.0 µM 69% | [2]; at 1.2 µM 23% | [2]; at 3.7 µM -10% | [2]; at 11.0 µM 21% | [2]; at 33.0 µM 32% | [2]; at 100.0 µM 60% | [3]; at 1.2 µM -2% | [3]; at 3.7 µM -2% | [3]; at 11.0 µM 5% | [3]; at 33.0 µM 57% | [4]; at 1.2 µM 11% | [4]; at 3.7 µM 34% | [4]; [16] 50% | [4]; at 11.0 µM 29% | [4]; at 33.0 µM 31% | [4]; at 50.0 µM 37.2% | [4]; at 100.0 µM 50% | [5]; at 1.2 µM 2% | [5]; at 3.7 µM 15% | [5]; [16] 51% | [5]; at 11.0 µM 10% | [5]; at 33.0 µM 22% | [5]; at 50.0 µM 26.9% | [6]; at 1.2 µM -15% | [6]; at 3.7 µM 1% | [6]; at 11.0 µM 11% | [6]; at 33.0 µM 39% | [6]; at 100.0 µM 63% | [7]; [16] -5% | [8]; at 1.2 µM 9% | [8]; at 3.7 µM 23% | [8]; at 11.0 µM 11% | [8]; at 33.0 µM 32% | [9]; [16] 40% | [9]; at 50.0 µM 44.1% | [10]; at 1.2 µM -16% | [10]; at 3.7 µM -11% | [10]; [16] 33% | [10]; at 11.0 µM -5% | [10]; at 33.0 µM 12% | [10]; at 50.0 µM 55.6% | [10]; at 100.0 µM 51% | [11]; at 1.2 µM -11% | [11]; at 3.7 µM -11% | [11]; at 11.0 µM -7% | [11]; at 33.0 µM 9% | [11]; at 100.0 µM 47% | [12]; at 1.2 µM 21% | [12]; at 3.7 µM 15% | [12]; at 11.0 µM 3% | [12]; at 33.0 µM 16% | [13]; at 1.2 µM 11% | [13]; at 3.7 µM 16% | [13]; at 11.0 µM 6% | [13]; at 33.0 µM 38% | [14]; [16] 42% | [14]; at 50.0 µM 18.1% | [15]; at 1.2 µM -15% | [15]; at 3.7 µM -14% | [15]; at 11.0 µM -14% | [15]; at 33.0 µM 22% | [15]; at 100.0 µM 66%
active: [3]; at 100.0 µM 75% | [4]; [17] 85% | [5]; [17] 85% | [5]; at 100.0 µM 78% | [7]; [17] 88% | [7]; at 50.0 µM 74.6% | [8]; at 100.0 µM 71% | [9]; [17] 93% | [10]; [17] 95% | [12]; at 100.0 µM 82% | [13]; at 100.0 µM 88% | [14]; [17] 84%

Cc1ccccc1NC(=O)Cc1csc(N/N=C2\NC(=O)/C(=C/c3cccc([N+](=O)[O-])c3)S2)n1
active: [7]; at 50.0 µM 79% | [13]; at 100.0 µM 70%
inactive: [1]; at 1.2 µM 2% | [1]; at 3.7 µM 5% | [1]; at 11.0 µM 13% | [1]; at 33.0 µM 24% | [1]; at 100.0 µM 49% | [2]; at 1.2 µM 3% | [2]; at 3.7 µM 6% | [2]; at 11.0 µM 4% | [2]; at 33.0 µM 11% | [2]; at 100.0 µM 26% | [3]; at 1.2 µM 4% | [3]; at 3.7 µM 9% | [3]; at 11.0 µM 15% | [3]; at 33.0 µM 39% | [3]; at 100.0 µM 51% | [4]; at 1.2 µM -4% | [4]; at 3.7 µM -11% | [4]; [16] 8% | [4]; at 11.0 µM -6% | [4]; at 33.0 µM 24% | [4]; [17] 10% | [4]; at 50.0 µM 64.1% | [4]; at 100.0 µM 50% | [5]; at 1.2 µM 4% | [5]; at 3.7 µM 2% | [5]; [16] 8% | [5]; at 11.0 µM 5% | [5]; at 33.0 µM 12% | [5]; [17] 13% | [5]; at 50.0 µM 32.1% | [5]; at 100.0 µM 23% | [6]; at 1.2 µM 4% | [6]; at 3.7 µM 2% | [6]; at 11.0 µM 8% | [6]; at 33.0 µM 16% | [6]; at 100.0 µM 22% | [7]; [16] -1% | [7]; [17] 22% | [8]; at 1.2 µM 0% | [8]; at 3.7 µM 0% | [8]; at 11.0 µM -4% | [8]; at 33.0 µM 1% | [8]; at 100.0 µM 17% | [9]; [16] -16% | [9]; [17] 28% | [9]; at 50.0 µM 21.6% | [10]; at 1.2 µM -1% | [10]; at 3.7 µM -1% | [10]; [16] -25% | [10]; at 11.0 µM 0% | [10]; at 33.0 µM 15% | [10]; [17] 69% | [10]; at 50.0 µM 66.2% | [10]; at 100.0 µM 32% | [11]; at 1.2 µM 2% | [11]; at 3.7 µM 3% | [11]; at 11.0 µM 5% | [11]; at 33.0 µM 17% | [11]; at 100.0 µM 46% | [12]; at 1.2 µM 1% | [12]; at 3.7 µM 4% | [12]; at 11.0 µM 6% | [12]; at 33.0 µM 20% | [12]; at 100.0 µM 51% | [13]; at 1.2 µM 5% | [13]; at 3.7 µM 6% | [13]; at 11.0 µM 8% | [13]; at 33.0 µM 40% | [14]; [16] 13% | [14]; [17] 42% | [14]; at 50.0 µM 60.5% | [15]; at 1.2 µM -2% | [15]; at 3.7 µM -3% | [15]; at 11.0 µM 6% | [15]; at 33.0 µM 32% | [15]; at 100.0 µM 59%
